# hcDAF12 agonist: H. contortus DAF-12 activation, primary screen | HEK293 hcDAF-12 lit1-tk-luc reporter, luminescence; 0% DMSO, 100% Δ7-dafachronic acid | activation, % at 6.8 µM | hit rate 1.4% among 370,000;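 active means activation above the mean of all tested compounds plus 3 SD, cut at about 5.5% in these data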;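 further: 100% = response to 3 µM Δ7-dafachronic acid high control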
# hgDAF12 agonist: activates the H. glycines DAF-12 receptor ligand-binding domain. activation, % at 6.8 µM. hit rate 1.8% among 370,000. HEK293 GAL4-hgDAF12 UAS-luciferase reporter, agonist luminescence; normalized to butyrate control;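 active means activation above a cutoff set at the mean of all screened compounds plus 3 SD, cut at about 10% in these data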;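 further: 0% = DMSO wells and 100% = sodium butyrate wells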
# ssDAF-12 act: activators of S. stercoralis DAF-12 nuclear receptor. HEK293 ssDAF-12/GRIP1 lit1-tk-luc reporter, luminescence; % of 3 µM dafachronic acid response. activation, % at 6.8 µM. hit rate 1% among 370,000;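 active means activation above the mean over all tested compounds plus 3 SD, cut at about 0.9% in these data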;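 further: 0% = DMSO-only wells and 100% = 3 µM delta7-dafachronic acid wells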
# SMARCA2 act: activators of SMARCA2 function | activation, % at 9.1 µM | MG213 cells, MMTV-luciferase reporter, dexamethasone, overnight | hit rate 1% among 370,000; in the data active means activation above about 7.8%;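 further: 0% = vehicle wells and 100% = reference activator wells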
# DAX1 inh-1: blocks DAX1 repression of SF-1 activated StAR promoter | HEK293T StAR-luciferase reporter, SF-1/DAX-1 repression relief | inhibition, % at 6.8 µM | hit rate 1.1% among 370,000 | AID 652010;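 active means inhibition above the mean over all tested compounds plus 3 SD, cut at about 3.6% in these data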;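 further: 0% = DAX-1 cells with DMSO and 100% = cells lacking DAX-1 with DMSO; higher inhibition means more luminescence from relief of DAX-1 repression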
# DAX1 inh-2: NR0B1 (DAX1) inhibition | P51843 | HEK293 Gal4-DAX1 luciferase reporter, luminescence | inhibition, % at 6.75 µM | hit rate 0.99% among 340,000 | AID 504766;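 active means inhibition above the mean over all tested compounds plus 3 SD, cut at about 4.2% in these data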;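 further: 0% = DAX1-transfected cells with DMSO and 100% = empty-vector control cells with DMSO; inhibition shows as a rise in luminescence from relieved DAX1 repression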
# Target sequence (P51843 207-470 limits assumed): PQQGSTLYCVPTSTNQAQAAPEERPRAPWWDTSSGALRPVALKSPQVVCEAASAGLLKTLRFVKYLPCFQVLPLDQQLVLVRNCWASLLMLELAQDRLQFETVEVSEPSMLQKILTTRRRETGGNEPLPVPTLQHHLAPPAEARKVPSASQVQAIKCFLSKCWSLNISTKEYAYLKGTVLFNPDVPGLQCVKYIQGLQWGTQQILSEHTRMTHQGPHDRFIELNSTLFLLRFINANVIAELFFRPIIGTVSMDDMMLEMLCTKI
# * marks the source's active call; other numbers are inactive results; . = no result shown. A selection: hits, their analogues and other compounds. The true share with any hit is near 4.8%.
SMILES,hcDAF12 agonist,hgDAF12 agonist,ssDAF-12 act,SMARCA2 act,DAX1 inh-1,DAX1 inh-2
CS(=O)(=O)Nc1ccc(Cc2ccc(NS(C)(=O)=O)cc2)cc1,-0.1,1.6,-1.6,-4.9,-0.3,1.7
CCCOC(=O)c1ccc(NC(=O)CC(C)(C)C)cc1,3.9,12.5*,0.1,6.5,3.8*,2.4
COc1ccc(NC(=O)c2ccc(NC(=O)c3ccncc3)cc2)cc1,1.1,0.6,-1.4,-1.5,0.0,2.1
CCOc1cc(C(=O)NCCCNC(=O)c2cc(OCC)c(OCC)c(OCC)c2)cc(OCC)c1OCC,-2.3,-0.1,-1.7,3.5,-0.2,-0.9
Cc1nccnc1Sc1ccccc1,0.5,-1.6,2.0*,-0.6,0.1,-0.1
CS(=O)(=O)c1ccc(Nc2nc(C(N)Cc3ccc(Cl)cc3)cs2)cc1 (centres undefined),-2.0,-2.0,-1.6,-2.0,-1.3,.
N/C(=N\OC(=O)c1ccc(Br)cc1)c1ccccc1,3.1,11.9*,0.0,5.3,2.6,0.5
CCn1cc(CN2CCN(Cc3ccc(C)o3)C(CCO)C2)c2ccccc21 (centres undefined),5.6*,3.4,0.3,0.9,-0.4,0.6
COc1cc2c(cc1[N+](=O)[O-])-c1ccc([N+](=O)[O-])cc1C2=NO,-1.2,2.3,-0.8,-1.6,-2.3,0.0
CNNC(=O)C(=O)NNS(=O)(=O)c1ccccc1,2.8,-0.4,-0.4,-3.1,0.6,5.8*
Cn1c2ccccc2c2nnc(NN)nc21,5.7*,2.0,-0.3,-2.6,0.6,1.3
Cc1ccc(C(=O)CCC(=O)Nc2ccccc2F)cc1,1.2,3.0,1.0*,2.2,0.5,3.0
Nc1cc(=O)[nH]c(SCCNS(=O)(=O)c2ccccc2)n1,3.4,2.6,0.9*,1.2,0.1,-1.6
Cn1nc(C(=O)Nc2nc3ccccc3[nH]2)c2ccccc2c1=O,-1.0,3.0,-0.9,16.4*,0.0,0.3
Brc1c(CSc2nc3ccccc3o2)nc2ncccn12,0.1,6.4,-0.6,-1.0,1.5,0.1
O=C(CN1CCCC1)N1c2ccccc2Sc2ccccc21,1.6,-1.6,-1.3,0.8,-0.3,0.3
O=C1C(Cl)=C(NCCCN2CCOCC2)C(=O)N1CCc1ccccc1,0.2,0.3,-1.3,-4.0,0.4,-0.4
CC(=O)Nc1ccc(NC(=O)c2cc(-c3ccc(F)cc3C)n[nH]2)cc1,1.6,12.9*,-0.8,4.2,4.1*,.
Cc1ccc(/C=N/c2sc3c(c2C#N)CCC3)s1,1.2,-0.7,-1.1,2.7,0.7,2.3
O=C(Nc1ccccc1)c1cc([N+](=O)[O-])ccc1Cl,5.8*,0.4,-0.3,-2.5,-0.7,-0.1
COc1ccc(CN(C)C(=O)Cc2c[nH]c3ccccc23)cc1,6.1*,0.8,0.5,5.4,-0.6,-0.7
O=C(COc1ccc(Cl)cc1)Nc1cccc(-c2ccc(N3CCOCC3)nn2)c1,4.6,12.0*,-0.3,7.6,3.5,-0.7
CC(Cc1ccco1)NC(=O)c1cccc(S(=O)(=O)N(C)C)c1 (centres undefined),4.3,12.3*,-0.1,2.7,1.1,1.2
CCOC(=O)Cc1nc(N2CCN(CCN)CC2)c2c(C)c(C(=O)OCC)sc2n1,-3.0,-1.1,-0.2,-2.5,0.7,.
CC(C)C[C@H]1CN=C(Nc2ccccc2)N1CC1CCC(C(C)(C)C)CC1 (some centres undefined),.,.,.,.,.,4.5*
SMILES,hcDAF12 agonist,hgDAF12 agonist,ssDAF-12 act,SMARCA2 act,DAX1 inh-1,DAX1 inh-2
CCCC(=O)N(CCN1CCOCC1)c1nc2c(F)cc(F)cc2s1,2.1,5.1,-0.7,-0.5,4.0*,2.4
C/C(=N\Nc1nc2ccccc2s1)c1ccc2c(c1)OCO2,2.5,7.0,0.3,3.2,1.0,1.0
COc1cc(C2Nc3ccccc3C(=O)N2c2ccc3c(c2)OCCO3)ccc1OCC(C)C (centres undefined),5.2,11.5*,0.0,7.0,2.4,-2.8
O=C1c2ccccc2C(=O)N1CSc1nnc(Nc2ccccc2F)s1,-0.4,-0.7,-1.4,6.6,1.4,-2.0
C=CCn1c(SCC(=O)NCc2ccccc2)nnc1C1CCCCC1,.,.,.,.,.,0.2
N#CC1CCN(C(=O)c2ccc3c(Cl)c4c(nc3c2)CCCC4)CC1,-2.4,2.4,-1.3,-0.9,4.4*,0.8
Cc1nn(C)c(C)c1CNC(=O)Nc1ccc2c(c1)OCO2,3.7,1.8,-1.2,3.4,2.4,-0.6
COC(=O)c1ccc(N2CCN(C)CC2)c(NC(=O)COc2ccccc2)c1,-0.1,-1.7,-1.2,-2.3,-0.2,-0.5
Cc1cc(OCc2cc(C(=O)N(C)C3CCOC3)no2)cc(C)c1Cl (centres undefined),3.6,11.4*,-0.1,3.8,0.6,4.1
O=C(/C=C/c1ccco1)Nc1ccc(-c2nc3ccccc3[nH]2)cc1,-3.6,-4.4,-1.2,-0.2,-1.1,-1.1
Cc1cc(C(C)(C)C)ccc1Oc1cccc2c1S(=O)(=O)N(C1CCCC1)CC(COCc1ccccc1)O2 (centres undefined),-0.3,3.2,0.0,-1.0,3.6*,1.2
CCOC(=O)N1CCN(C(=O)CSc2nnc(Cc3ccccc3)o2)CC1,-1.2,1.2,0.5,-0.9,-1.6,3.0
Cc1cc(C)c2c(CCl)cc(=O)oc2c1,-1.9,0.0,-0.6,-0.7,-0.6,.
CC(=O)NNC(=O)c1csc(-c2csc(C)n2)n1,-2.2,-0.2,-1.4,-1.5,-0.2,7.3*
COc1cc(C(=O)Nc2ccc(C)cc2)c2ccccc2n1,5.7*,-0.3,0.6,0.3,-0.2,-2.4
Cn1cnc([N+](=O)[O-])c1C(=O)Nc1cccc([N+](=O)[O-])c1,0.2,-0.4,-1.4,-1.9,0.2,2.0
CCN(CC(=O)Nc1ccc(Cl)c(C(F)(F)F)c1)CC(=O)NC1CCS(=O)(=O)C1 (centres undefined),-0.9,-0.9,-1.4,1.5,0.8,-0.4
O=C(NNC1=C(C(=O)C(F)(F)F)CCC1)c1ccccc1O,5.6*,5.8,1.0*,-1.1,1.4,3.6
CC1CN(C(=S)Nc2ccc(Cl)cc2)CC(C)O1 (centres undefined),-0.3,1.0,-1.8,-0.6,0.0,-0.8
Cn1cc(Br)c(C(=O)NNC(=O)Nc2ccccc2C(F)(F)F)n1,-0.4,10.4,-0.8,4.0,1.0,4.2*
COc1ccc(Cl)c(-c2cc(C(=O)NC(C)C)[nH]n2)c1,0.4,0.9,-1.2,-1.1,1.0,.
O=C(Nc1ccccn1)NC1CCCCC1,0.0,0.2,-1.1,1.2,0.3,0.1

# Source: PubChem BioAssay
